Source: the supplement of paper PMC13380429

Columns and labels:
[1] = test system: Vero E6 infected with SARS-CoV-2; test: inhibition of SARS-CoV-2 cytopathic effect; higher = more antiviral protection, active = above 15; conditions: 48 h
[2] = test system: Vero E6 infected with SARS-CoV-2; test: morphology score (similarity to uninfected cells); higher = more like uninfected cells; conditions: 24 h
[3] = test system: Vero E6 infected with SARS-CoV-2; test: SARS-CoV-2 infection rate relative to infected DMSO; higher = more infection, active = 60 or less; conditions: 24 h

Row | Compound | inhibition of SARS-CoV-2 cytopathic effect ([1]; 1 nM) | inhibition of SARS-CoV-2 cytopathic effect ([1]; 8.33 nM) | inhibition of SARS-CoV-2 cytopathic effect ([1]; 100 nM) | inhibition of SARS-CoV-2 cytopathic effect ([1]; 833.33 nM) | inhibition of SARS-CoV-2 cytopathic effect ([1]; 10000 nM) | morphology score [2] | SARS-CoV-2 infection rate [3]
1 | Sc1nc2ccccc2s1 [benzo[d]thiazole-2(3H)-thione] | -1.3% (inactive) | 0.55% (inactive) | -0.47% (inactive) | – | – | – | –
2 | C[N+]1(C)[C@@H]2C[C@@H](OC(=O)[C@H](CO)c3ccccc3)C[C@H]1[C@@H]1O[C@@H]12 [methscopolamine] | -1.29% (inactive) | -0.27% (inactive) | 1.56% (inactive) | 0.62% (inactive) | 1.83% (inactive) | – | –
3 | CC1(C)CC[C@]2(C(=O)O)CC[C@]3(C)[C@H](C(=O)C=C4[C@@]5(C)C=C(C#N)C(=O)C(C)(C)[C@@H]5CC[C@]43C)[C@@H]2C1 [bardoxolone] | -1.22% (inactive) | -1.62% (inactive) | 2.92% (inactive) | 3.36% (inactive) | 28.9% (active) | – | –
4 | O=C1NC(=O)C(c2ccccc2)(c2ccccc2)N1 [phenytoin] (10 µM) | – | – | – | – | – | 0.168 | 97% (inactive)
5 | NC1=N[C@@]2(c3cc(NC(=O)c4ccc(F)cn4)ccc3F)COC[C@H]2CS1 (10 µM) | – | – | – | – | – | 0.00208 | 116% (inactive)
6 | Cc1cccc(/C=C/c2ccccc2)n1 | 3.85% (inactive) | -0.34% (inactive) | -0.78% (inactive) | -1.72% (inactive) | -2.74% (inactive) | – | –
7 | COCCCOc1ccnc(C[S+]([O-])c2nc3ccccc3[nH]2)c1C (centres undefined) [rabeprazole] | -0.56% (inactive) | -0.31% (inactive) | 2.14% (inactive) | – | – | – | –
8 | C[C@H](NC(=O)[C@@H](O)c1cc(F)cc(F)c1)C(=O)N[C@@H]1C(=O)N(C)c2ccccc2-c2ccccc21 (10 µM) | – | – | – | – | – | 0.165 | 101% (inactive)
9 | C=C(CC)C(=O)c1ccc(OCC(=O)O)c(Cl)c1Cl [etacrynic-acid] | 1.1% (inactive) | 2.25% (inactive) | 2.32% (inactive) | 4.17% (inactive) | -6.97% (inactive) | – | –
10 | C/N=C(/NC#N)NCCSCc1csc(NC(=N)N)n1 [tiotidine] (10 µM) | – | – | – | – | – | 0.11 | 98% (inactive)
11 | COC1(C2=NCCN2)COc2ccccc2O1 (centres undefined) | 0.37% (inactive) | 1.98% (inactive) | -0.68% (inactive) | 1.5% (inactive) | 1.58% (inactive) | – | –
12 | Cc1ncc(C[n+]2csc(CCOP(=O)(O)OP(=O)(O)O)c2C)c(N)n1 [thiamine-pyrophosphate] | 2.5% (inactive) | 1.37% (inactive) | -0.57% (inactive) | 2.37% (inactive) | 0.01% (inactive) | – | –
13 | Cc1cc(Nc2ncnc3ccc(-c4ccc(CNCCS(C)(=O)=O)o4)cc23)ccc1Oc1ccn2ncnc2c1 [HER2-Inhibitor-1] | 2.32% (inactive) | 3.23% (inactive) | -0.2% (inactive) | -2.65% (inactive) | 3.1% (inactive) | – | –
14 | O=C(CNC(=O)c1ccc(Cl)cc1)NO [benurestat] | -3.63% (inactive) | -2.49% (inactive) | -1.54% (inactive) | -0.58% (inactive) | 0.4% (inactive) | – | –
15 | O=C(O)c1ccccc1C(=O)Nc1ccc(S(=O)(=O)Nc2nccs2)cc1 [phthalylsulfathiazole] | -0.6% (inactive) | 1.91% (inactive) | 1.2% (inactive) | 1.78% (inactive) | -0.84% (inactive) | – | –
16 | CC[N+](CC)(CCCNC1=CC(=O)C(NCCC[N+](CC)(CC)Cc2ccccc2)=CC1=O)Cc1ccccc1 [benzoquinonium-dibromide] | -1.79% (inactive) | 1.05% (inactive) | -2.22% (inactive) | 0.21% (inactive) | -1.78% (inactive) | – | –
17 | CC(C)(Oc1ccc(Cl)cc1)C(=O)N1CSCC1C(=O)O (centres undefined) [timofibrate] | 1.85% (inactive) | 4.22% (inactive) | 2.73% (inactive) | -9.25% (inactive) | 3.42% (inactive) | – | –
18 | O=C1CCCN1CC#CCN1CCCC1 [oxotremorine-sesquifumarate] | 0.81% (inactive) | 2.23% (inactive) | 4.01% (inactive) | 3.15% (inactive) | 0.96% (inactive) | – | –
19 | N#Cc1c(N)nc(SCc2csc(-c3ccc(Cl)cc3)n2)c(C#N)c1-c1ccc(OCCO)cc1 [capadenoson] | 0.18% (inactive) | -0.34% (inactive) | -1.11% (inactive) | -2.63% (inactive) | -3.59% (inactive) | – | –
20 | C/N=C(/NC#N)NCCSCc1csc(NC(=N)N)n1 [tiotidine] | -3.61% (inactive) | -1.47% (inactive) | -1.51% (inactive) | -3.05% (inactive) | -1.02% (inactive) | – | –
